Laboratory results taken from the supplement of paper PMC11732987, “Enantioselective OTUD7B fragment discovery through chemoproteomics screening and high-throughput optimisation” (Communications Chemistry, 2025).

What was measured:
Assay in all cases: log2 ratio of Biotin-Ahx-Ub-VS probe labelling (fragment/DMSO); higher = less target engagement (more negative = stronger competition), active = hit call of the paper (q ≤ 0.05, log2 ratio ≤ -1)
Conditions in all cases: compound concentration: 200 uM; treatment time: 3 h
USP34 = USP34 (UniProt Q70CQ2)
Method in brief: (§1)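 Labelled DUBs from HEK293T lysate were NeutrAvidin-enriched, digested with LysC and trypsin, and run by diaPASEF LC-MS/MS. Before that, each 495 µg sample in Tris/CHAPS/IGEPAL buffer with protease inhibitors was treated in triplicate with fragment at 200 µM or vehicle for 3 h, then with Biotin-Ahx-Ub-VS at 0.5 µM final for 1 h. Values are average log2 ratios of fragment over vehicle by unpaired t-test, based on global-median-normalised Spectronaut label-free quantities from proteins with ≥2 unique peptides.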

USP36 = molecular target: T1, USP36 (UniProt Q9P275)
T1 sequence (whole entry): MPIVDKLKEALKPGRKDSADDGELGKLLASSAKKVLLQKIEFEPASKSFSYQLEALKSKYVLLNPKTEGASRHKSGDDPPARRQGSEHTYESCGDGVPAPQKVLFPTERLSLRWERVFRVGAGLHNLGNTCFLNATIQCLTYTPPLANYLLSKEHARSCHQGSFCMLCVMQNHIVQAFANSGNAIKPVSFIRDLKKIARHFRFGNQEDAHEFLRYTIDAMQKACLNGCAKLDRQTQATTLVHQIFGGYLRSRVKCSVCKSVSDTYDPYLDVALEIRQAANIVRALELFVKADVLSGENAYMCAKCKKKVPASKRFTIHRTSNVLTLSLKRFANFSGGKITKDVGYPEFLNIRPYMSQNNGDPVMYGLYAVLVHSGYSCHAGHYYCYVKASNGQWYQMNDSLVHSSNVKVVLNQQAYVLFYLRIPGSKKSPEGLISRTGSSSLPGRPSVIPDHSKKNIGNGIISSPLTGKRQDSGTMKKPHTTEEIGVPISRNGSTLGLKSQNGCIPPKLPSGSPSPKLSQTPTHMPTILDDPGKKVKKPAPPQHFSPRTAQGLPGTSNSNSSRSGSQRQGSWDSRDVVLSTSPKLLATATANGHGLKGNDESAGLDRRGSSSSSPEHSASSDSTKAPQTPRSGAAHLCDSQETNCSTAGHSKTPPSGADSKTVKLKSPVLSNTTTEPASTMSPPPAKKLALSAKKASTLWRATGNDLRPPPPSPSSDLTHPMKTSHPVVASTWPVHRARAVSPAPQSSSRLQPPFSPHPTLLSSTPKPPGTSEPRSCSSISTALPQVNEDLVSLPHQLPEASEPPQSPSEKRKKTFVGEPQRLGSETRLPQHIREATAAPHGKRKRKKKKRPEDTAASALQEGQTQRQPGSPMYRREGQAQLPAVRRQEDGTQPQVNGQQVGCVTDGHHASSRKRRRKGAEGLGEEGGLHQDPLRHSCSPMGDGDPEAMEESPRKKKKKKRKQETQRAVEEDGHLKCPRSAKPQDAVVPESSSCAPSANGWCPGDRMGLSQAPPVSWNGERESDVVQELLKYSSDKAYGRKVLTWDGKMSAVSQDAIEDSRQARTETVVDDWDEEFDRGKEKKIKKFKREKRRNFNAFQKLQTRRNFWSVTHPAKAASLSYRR
Method in brief: as §1

USP38 = molecular target: T2, USP38 (UniProt Q8NB14)
T2 sequence (whole entry): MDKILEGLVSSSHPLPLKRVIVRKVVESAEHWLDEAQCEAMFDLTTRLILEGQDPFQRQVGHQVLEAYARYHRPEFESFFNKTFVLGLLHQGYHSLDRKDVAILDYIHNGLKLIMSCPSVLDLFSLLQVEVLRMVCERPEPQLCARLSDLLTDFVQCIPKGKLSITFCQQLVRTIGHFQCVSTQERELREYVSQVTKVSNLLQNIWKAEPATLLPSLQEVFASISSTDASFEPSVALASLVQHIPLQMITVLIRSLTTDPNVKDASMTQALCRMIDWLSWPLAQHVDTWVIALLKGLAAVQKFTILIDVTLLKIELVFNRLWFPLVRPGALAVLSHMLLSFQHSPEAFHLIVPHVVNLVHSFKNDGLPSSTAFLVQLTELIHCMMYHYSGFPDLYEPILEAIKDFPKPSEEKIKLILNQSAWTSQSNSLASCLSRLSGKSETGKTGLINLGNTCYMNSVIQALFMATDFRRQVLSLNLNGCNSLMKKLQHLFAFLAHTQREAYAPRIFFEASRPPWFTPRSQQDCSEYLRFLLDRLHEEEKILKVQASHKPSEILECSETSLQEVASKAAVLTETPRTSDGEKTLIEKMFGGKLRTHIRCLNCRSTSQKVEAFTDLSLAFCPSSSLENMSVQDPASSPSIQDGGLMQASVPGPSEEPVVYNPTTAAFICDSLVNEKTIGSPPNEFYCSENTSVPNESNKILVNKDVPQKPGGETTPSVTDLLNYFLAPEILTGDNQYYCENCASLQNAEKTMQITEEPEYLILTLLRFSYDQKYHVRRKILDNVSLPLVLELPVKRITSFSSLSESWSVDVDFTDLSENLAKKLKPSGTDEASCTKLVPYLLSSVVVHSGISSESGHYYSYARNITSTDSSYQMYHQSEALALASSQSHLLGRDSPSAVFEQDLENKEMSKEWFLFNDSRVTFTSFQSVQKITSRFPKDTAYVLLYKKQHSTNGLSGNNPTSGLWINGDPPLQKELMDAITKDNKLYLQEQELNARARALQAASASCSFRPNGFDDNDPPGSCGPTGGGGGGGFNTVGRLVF
Method in brief: as §1

USP39 = molecular target: T3, USP39 (UniProt Q53GS9)
T3 sequence (whole entry): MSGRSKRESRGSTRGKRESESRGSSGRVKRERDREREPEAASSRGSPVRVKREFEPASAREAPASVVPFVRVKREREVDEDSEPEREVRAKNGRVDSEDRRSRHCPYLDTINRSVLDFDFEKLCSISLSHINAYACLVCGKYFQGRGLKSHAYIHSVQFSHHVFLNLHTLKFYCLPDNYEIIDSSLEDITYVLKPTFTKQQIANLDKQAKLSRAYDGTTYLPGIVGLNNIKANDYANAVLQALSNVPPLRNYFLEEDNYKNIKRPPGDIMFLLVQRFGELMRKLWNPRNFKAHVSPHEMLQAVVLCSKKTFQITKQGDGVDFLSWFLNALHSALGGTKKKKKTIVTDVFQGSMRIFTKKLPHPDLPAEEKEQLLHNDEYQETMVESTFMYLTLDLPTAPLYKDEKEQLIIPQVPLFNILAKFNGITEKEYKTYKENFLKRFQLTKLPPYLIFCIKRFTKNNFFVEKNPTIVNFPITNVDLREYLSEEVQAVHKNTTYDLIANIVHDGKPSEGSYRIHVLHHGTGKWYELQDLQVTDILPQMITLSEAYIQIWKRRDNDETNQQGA
Method in brief: as §1

USP4 = molecular target: T4, USP4 (UniProt Q13107)
T4 sequence (whole entry): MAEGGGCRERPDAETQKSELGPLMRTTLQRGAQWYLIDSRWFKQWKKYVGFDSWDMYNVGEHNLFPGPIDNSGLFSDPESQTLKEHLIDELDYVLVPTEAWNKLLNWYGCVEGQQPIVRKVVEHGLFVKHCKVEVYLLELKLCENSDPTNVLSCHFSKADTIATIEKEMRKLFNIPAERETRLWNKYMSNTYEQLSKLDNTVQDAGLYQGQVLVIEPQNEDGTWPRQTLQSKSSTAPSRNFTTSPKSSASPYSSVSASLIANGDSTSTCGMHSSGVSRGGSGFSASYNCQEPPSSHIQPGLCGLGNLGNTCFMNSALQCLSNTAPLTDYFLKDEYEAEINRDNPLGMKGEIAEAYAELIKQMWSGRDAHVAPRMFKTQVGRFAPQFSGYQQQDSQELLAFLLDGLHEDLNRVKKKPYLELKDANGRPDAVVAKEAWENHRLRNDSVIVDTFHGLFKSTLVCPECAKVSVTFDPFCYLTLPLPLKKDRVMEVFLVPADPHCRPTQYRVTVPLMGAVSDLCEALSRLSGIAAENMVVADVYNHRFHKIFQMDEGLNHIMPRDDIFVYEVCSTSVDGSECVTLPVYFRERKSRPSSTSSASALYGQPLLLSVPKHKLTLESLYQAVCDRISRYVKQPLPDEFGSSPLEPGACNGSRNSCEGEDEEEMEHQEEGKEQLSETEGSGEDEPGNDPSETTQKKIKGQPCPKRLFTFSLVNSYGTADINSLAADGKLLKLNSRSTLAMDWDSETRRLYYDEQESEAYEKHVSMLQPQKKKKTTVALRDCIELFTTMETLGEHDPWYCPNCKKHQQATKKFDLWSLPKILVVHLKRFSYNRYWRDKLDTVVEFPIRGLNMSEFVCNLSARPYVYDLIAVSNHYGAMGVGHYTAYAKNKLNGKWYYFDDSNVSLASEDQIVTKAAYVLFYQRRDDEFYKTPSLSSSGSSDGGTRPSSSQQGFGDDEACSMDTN
Method in brief: as §1

Measured: log2 ratio of Biotin-Ahx-Ub-VS probe labelling

Chain of USP34 (Q70CQ2 whole entry, the tested form may be a part): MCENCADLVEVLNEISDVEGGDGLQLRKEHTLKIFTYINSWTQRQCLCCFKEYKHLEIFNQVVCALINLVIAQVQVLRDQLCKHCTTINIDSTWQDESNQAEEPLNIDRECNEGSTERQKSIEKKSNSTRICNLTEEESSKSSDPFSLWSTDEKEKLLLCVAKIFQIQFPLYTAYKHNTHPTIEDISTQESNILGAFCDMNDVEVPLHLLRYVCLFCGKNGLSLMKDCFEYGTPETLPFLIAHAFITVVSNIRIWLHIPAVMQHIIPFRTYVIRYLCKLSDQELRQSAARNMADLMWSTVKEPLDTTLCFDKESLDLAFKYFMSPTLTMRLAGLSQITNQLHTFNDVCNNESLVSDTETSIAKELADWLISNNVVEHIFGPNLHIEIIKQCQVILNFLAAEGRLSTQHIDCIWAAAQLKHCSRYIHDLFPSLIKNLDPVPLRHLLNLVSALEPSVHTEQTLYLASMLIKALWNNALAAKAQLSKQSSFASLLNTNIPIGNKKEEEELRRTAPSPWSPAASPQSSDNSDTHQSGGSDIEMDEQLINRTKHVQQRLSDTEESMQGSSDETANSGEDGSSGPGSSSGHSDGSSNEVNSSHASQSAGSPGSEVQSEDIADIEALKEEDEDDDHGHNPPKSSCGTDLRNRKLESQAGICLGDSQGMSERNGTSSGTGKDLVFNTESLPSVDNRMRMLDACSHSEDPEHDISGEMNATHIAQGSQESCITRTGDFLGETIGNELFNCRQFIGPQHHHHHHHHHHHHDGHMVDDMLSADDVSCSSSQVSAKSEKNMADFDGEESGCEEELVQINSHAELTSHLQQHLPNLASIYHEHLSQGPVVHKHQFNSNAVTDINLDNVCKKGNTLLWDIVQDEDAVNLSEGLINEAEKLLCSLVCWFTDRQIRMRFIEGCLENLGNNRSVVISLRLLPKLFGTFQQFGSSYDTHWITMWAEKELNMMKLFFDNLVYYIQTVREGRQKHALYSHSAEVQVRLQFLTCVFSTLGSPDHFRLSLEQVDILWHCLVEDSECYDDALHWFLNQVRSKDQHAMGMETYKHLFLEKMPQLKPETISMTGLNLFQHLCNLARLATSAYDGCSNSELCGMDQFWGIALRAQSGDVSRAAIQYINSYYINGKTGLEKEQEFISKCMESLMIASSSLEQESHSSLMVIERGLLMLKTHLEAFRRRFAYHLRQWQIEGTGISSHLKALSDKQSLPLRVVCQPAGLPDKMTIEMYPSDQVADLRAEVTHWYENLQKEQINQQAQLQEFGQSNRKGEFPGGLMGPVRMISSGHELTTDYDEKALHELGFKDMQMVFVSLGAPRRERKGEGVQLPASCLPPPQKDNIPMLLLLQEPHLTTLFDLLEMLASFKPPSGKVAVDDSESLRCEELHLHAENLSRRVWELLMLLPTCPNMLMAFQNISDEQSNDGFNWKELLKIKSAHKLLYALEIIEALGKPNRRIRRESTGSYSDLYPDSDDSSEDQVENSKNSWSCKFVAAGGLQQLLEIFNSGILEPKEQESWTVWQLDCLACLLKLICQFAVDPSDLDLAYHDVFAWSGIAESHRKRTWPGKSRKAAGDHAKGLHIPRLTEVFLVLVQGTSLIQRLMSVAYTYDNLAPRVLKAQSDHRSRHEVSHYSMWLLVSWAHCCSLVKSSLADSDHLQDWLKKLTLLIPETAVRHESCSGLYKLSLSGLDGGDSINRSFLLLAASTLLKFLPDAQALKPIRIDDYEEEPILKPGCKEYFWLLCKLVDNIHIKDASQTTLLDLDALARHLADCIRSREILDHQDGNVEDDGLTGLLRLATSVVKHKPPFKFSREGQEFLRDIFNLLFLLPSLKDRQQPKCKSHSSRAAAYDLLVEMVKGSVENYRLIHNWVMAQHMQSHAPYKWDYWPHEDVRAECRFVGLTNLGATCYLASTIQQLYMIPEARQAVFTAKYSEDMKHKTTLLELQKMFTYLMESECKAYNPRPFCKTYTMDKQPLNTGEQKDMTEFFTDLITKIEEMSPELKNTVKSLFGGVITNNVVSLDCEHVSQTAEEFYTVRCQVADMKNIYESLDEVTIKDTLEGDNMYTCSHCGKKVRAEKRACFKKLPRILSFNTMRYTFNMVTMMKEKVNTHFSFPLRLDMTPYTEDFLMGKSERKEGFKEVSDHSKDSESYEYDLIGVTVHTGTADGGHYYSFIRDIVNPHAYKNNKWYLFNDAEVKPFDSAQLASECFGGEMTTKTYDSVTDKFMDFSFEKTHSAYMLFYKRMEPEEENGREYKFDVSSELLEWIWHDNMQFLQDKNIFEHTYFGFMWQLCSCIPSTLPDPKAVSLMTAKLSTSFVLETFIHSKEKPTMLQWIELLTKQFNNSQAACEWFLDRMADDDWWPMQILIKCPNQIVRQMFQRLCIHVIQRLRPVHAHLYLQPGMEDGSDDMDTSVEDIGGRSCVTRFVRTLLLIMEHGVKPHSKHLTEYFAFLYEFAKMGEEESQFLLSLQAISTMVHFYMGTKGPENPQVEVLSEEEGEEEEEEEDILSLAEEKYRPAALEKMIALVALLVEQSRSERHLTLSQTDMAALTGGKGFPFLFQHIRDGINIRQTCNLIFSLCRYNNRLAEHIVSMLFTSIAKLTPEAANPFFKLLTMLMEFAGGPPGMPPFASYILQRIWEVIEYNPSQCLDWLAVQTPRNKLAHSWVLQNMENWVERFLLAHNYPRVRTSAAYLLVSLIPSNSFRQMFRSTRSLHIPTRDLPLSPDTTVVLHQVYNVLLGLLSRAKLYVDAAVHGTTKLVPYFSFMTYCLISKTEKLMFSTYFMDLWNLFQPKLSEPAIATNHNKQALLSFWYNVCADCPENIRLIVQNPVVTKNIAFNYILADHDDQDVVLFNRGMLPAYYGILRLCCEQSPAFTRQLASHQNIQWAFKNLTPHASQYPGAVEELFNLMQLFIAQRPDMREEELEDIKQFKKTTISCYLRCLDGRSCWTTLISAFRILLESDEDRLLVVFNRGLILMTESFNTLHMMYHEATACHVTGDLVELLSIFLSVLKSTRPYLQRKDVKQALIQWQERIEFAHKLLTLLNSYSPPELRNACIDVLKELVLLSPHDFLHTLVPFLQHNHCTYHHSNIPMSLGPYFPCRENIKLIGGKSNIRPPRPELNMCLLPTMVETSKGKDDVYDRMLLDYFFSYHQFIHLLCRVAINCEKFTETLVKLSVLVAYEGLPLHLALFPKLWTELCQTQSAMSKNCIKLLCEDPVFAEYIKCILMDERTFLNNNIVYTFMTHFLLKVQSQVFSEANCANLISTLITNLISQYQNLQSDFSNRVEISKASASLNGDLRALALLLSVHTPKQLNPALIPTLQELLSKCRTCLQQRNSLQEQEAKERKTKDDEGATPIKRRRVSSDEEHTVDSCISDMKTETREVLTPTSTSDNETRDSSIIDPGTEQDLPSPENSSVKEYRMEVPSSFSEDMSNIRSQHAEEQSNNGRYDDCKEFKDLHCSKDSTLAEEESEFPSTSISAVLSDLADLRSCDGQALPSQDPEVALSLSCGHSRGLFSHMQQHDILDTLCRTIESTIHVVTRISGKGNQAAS

O=C(CCl)NCCC1COCCO1 (stereo not given)
inactive: USP34 -0.0886 | USP36 -0.0548 | USP38 -0.0125 | USP39 0.0236 | USP4 -0.00705
